The full ranking holds about 59,000 sequences; the median of the read-out is about -0.00055, and the lowest 2% start at about -2. Shown is part of a subset that was picked to be rich in the lowest values.
assay: Identification of proteins required for the processing of the EWS-FLI1 nascent transcript; conditions: TC32 Ewing sarcoma NR0B1-luc vs CMV-luc (EWS-FLI1 target promoter against control promoter), 48 h; screened at 20 nM (by protocol);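 further: robust z of luciferase light less the median z of siRNAs with the same seed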
In short: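 Readout: OneGlo luminescence, 48 h post-transfection, TC32-NR0B1-luc vs TC32-CMV-luc in parallel. siRNA 20 nM final, RNAiMax lipid, 600 cells/well; z-score-MAD transformed, then seed-adjusted.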

Sequence	seed-corrected z-score
UCUUUGCUAAGCUCGGAGG against RAD51C	-2.07
UCAAAUACUGGUCGAAUUC against SOX7	0.0233
UUAUAAAAUUUGGUGAUGG against CNNM2	-2.17
UUCUUGACUAUCUUCAUCU against CBX4	-0.275
UGAUGAGCGACUCUCCUGG against C9orf142	-0.422
UUCCUGAGUUCUUUCGUCC against DYRK1B	-0.484
UAGAGCACAGGAUAGAACC against RAP1GAP	0.295
UAUUUGGGUGGUUCAGUUG against NEK6	-0.0182
GUCUCUGGUACCUGUGUGC against LOC440300	-0.25
UAUUUACCAGGCUCUGUGG against FAM47A	0.667
UUGGUGUCCGGAGAGGUGU against IRF3	-0.0987
UGUUGGAUAAGGUUAGAAC against ZNF34	0.0223
AUUGUAUCCUGCUGAGUCC against FOXJ2	-0.984
UGUUGUAGUGGGCCAGACG against HIST1H2BG	-2.35
UUCCGGUACAAGAUAUUCC against QRSL1	0.059
UUUCCGUACAUGAAGCAGC against AGBL5	-0.0403
UUCUUUCAAAUUUCGGUUG against SOX13	0.262
UCUACAUCAAUAACAGAGG against C5orf28	0.545
UCAAGUUCUAUGAGAUUGG against ARRB1	0.195
UGACUGUUCACGGAAUUCU against TGM3	-0.755
UCGAUGUACACUUUGAGGC against B3GNT8	0.222
UGUCAUCCCAUCAAUGACU against PPIC	-0.679
UUAGGGUCAGGAGCAGACA against CYP2F1	-0.167

Sequence	seed-corrected z-score
UCCUGGAGCACAUCAGUGC against ASPRV1	0.0418
UACUCGUACACUUCCAUGC against THBS3	1.22
AAAUGGAAAUUCUCGAUGU against HTN1	0.36
UUACGUUCAGAGUCUAUCG against C17orf75	0.0852
UAACUCGAAAGUGAACUUC against MYOZ3	0.0654
UACAGGGACACCACCUUGC against BOK	-0.14
UUCGAUGAAGAAACUCUGC against DOCK11	0.27
UUAGCUCCAAGUCUUGCAG against HDLBP	0.263
AACCGUUCAUCCUUCGUGC against KLHL6	-0.163
AAAGUAUCGGUAUUUGUCU against NDUFB9	0.025
UAUCUGAAGAUCUAGACUC against ZNF280D	-0.0696
UUUAGUGUCAGUUGAUUUG against CPXCR1	0.162
AACCUUUAACUUGUGCUCC against ELAC2	0.641
UAUGGACCCAUCAUACUGG against CADM4	0.833
UCCCUGAAUAGUGUGACAG against CCDC103	0.246
UAUUGACCAAGAUCACAUG against FASTKD2	0.878
UCAGGUAGCAGGGUAUUGG against LTA4H	-0.0663
AUUGUAUACAGCGAGUUCU against GP1BA	0.181
ACAGUUAGUAUUGUACUUG against ZNF280C	0.315
UUAGUUCCAUUUCCUACUC against TEX38	-0.404
UCGGUGUAAGGUGUCCAUG against POU2AF1	-0.0736
AUAGAUACAGGUGAUGCAG against EGLN2	1.45
AAUGUUGUGAUUAAGUAAG against DFNB59	-2.62

Sequence	seed-corrected z-score
UCUCUGAUGAGCAUUAAGG against ZNF26	-0.977
UUACGGUACUUGGUCUCGC against NRAP	-1.11
UAUCUUAUUUCAUCGUUUC against PTGS1	-0.545
UUGAUCACCUCAGAGGCCG against USE1	-1.2
UCUUUGCCUAGUGUGGUUU against TAF9	-0.576
UGAGUACCGUGAUAAAUGC against TAS1R2	0.56
UUCCUGACGAGGUACACUG against GAS2L2	0.821
UGUUGUCAAAACCACUGCC against CTBP1	-1.98
AAUUCCAGAAUUACAGGCU against PRAC1	-0.113
UCUGUUUUGAAGGACCUCU against ENTPD6	0.116
UUUCGAGAAAUAAUACACC against RPA1	-0.401
UUCUUCUUAGAUUUAUGCC against RPL3	-2.09
UCUGUUGGUACUGUGCAGG against PPA1	-1.37
UUCCCGUGAACCGUUGAUC against PNLIPRP3	0.389
UCUGUUUUCAGGUGCAUCC against AHRR	-0.835
UUCCAGUUGAGUGGUGUCC against SLA2	-2.67
UUAGCUGCAACUGGAAGGU against TEX13B	-3.82
UACUUGGACAAGUCCAAGA against LSM7	0.593
UCAUCAUCAAAGGCGAUGG against GDNF	-2.86
UCCGAGUCAAUACUGUAUC against UIMC1	0.162
UUCGGUGUCAAUAACUGUG against BCAS3	-1.77
UUGUUGACCAUAGCUACUC against EWSR1	-4.01
AUUUGGGACACUCAAAGGG against ZBTB48	-0.672

Sequence	seed-corrected z-score
UUCGUAAUAAAGGAUCCAG against NF1	0.124
UAGCAGAUAGGUCUCAAUG against MYH11	-0.244
UAUCUUCGUACUCAUUUGG against TNFAIP6	-2.49
AGAUUGUUAAGCAGCGUGU against C7orf43	0.291
UUGGAACAUAUUGGGAUCG against DDN	-0.0544
UGUAGUAUAUGAUCGACCU against LOC728613	-11.7
UGGUUGUACGCGAUGUCCG against FZD1	-3.54
UGCUGAAUAGGUCCAAUCC against HERPUD1	-1.46
UAACACUUUCAUUCCUGUC against FAM86B1	-1.15
UUCGAGACGAUUUCCAGUG against CMIP	-2.27
UUGGUUGCAUCCCUGUCCG against PPP1R27	-3.59
UUGUAGACGAGCUGGAUGC against ADAMTSL5	-0.759
UCAUCUACGAUAUUCAUGA against ADAMTS14	-0.269
AUAGGCUUCGUUAAUGAGC against YJEFN3	1.04
UCACGGUCAACAAAGUAGG against BRINP1	-2.87
UCAGGUACAAUUCUGAUUC against KRT38	-0.223
UAUUUAGCAAUGCAGAACU against RPP25L	0.342
UUAAGUCUAGGGCAAAUUC against OGFOD1	0.0394
UGGUCUUCACAUUAGAUGC against NUTM1	-2.03
AACCUGUCAAUUAUCACUG against EBF1	0.337
UCACUGUGCAUUUCUCCAC against GUCD1	0.93
UGUGGUAUUUAGUUGUUCG against PRMT2	-0.735
UGUAGAAUGAUCACCAACC against PCNX4	0.471

Sequence	seed-corrected z-score
UUUCUCAUCACUAGAAGUC against PPIH	-0.684
UAGUUGUCGAUGUAAACUC against MUC2	-2.67
AAGCGGAAAAUCUUGAUGC against SLC26A2	0.168
UUUAGUAACAGCCCAGUUC against CCDC36	-0.277
UCUCUUUGUGGUGUACUUG against FGF13	-12.9
AUGGAUUCUUCAAUCGUCC against SMARCAD1	0.8
UACAGCUCCGAAAAACUCC against SIPA1	-1.18
UUAGUAGUGACAUUUCGGG against MRE11A	-0.0144
UUUGCCUCUUUCCUCAACC against ZBTB16	-2.32
UUCGCAUUUGUAUUCGACC against GNB4	0.0257
UUUGCAGGUAGAAUUAAGG against B3GALT5-AS1	-2.65
UAAGCGUAUCUGGAAUUAC against UGCG	0.00222
AAAGUGACUAUUGUCAGGU against OR5M10	-0.162
AUCGCGAACACUAACGUAC against SUB1	-0.141
UUCUUGCCUAGACAGCACC against JAK1	0.139
UUCAUAAAGAGGAGGUACC against CLUH	0.239
AAGUUGCCAAGAACAUGCU against LINC01168	-3.59
UUUGAUGAUCUGUAAGGCC against CNOT10	-2.03
UCUCGUUAGUGAUUAAGUC against SULF1	-0.403
UGACUUCACAUGGACUACG against IDH3B	-2.07
UUCUUAUUGAGUUUCAGCC against MSN	0.564
UUCGUUUCGUCUCUUCUAG against ESCO1	1.44
UUCUGUGCUACUUUGUGCU against SSR3	1.19

Sequence	seed-corrected z-score
UACGGUUCUUCCUGGUUGG against C1QA	1.29
UGUGGUACCAGGCUGCUUG against PAQR8	-2.42
AUAUCUUCGAAAGUAAAUC against RPF2P1	1.14
UGCUGGGUCAGAUGUCUCC against ARHGAP9	0.0212
UACCCGGAAAAGUAAAUCC against ROBO2	0.288
UUCGUGGGUAGCCAUGACC against F8A2	0.752
UAUACACCAAUGUCGGUCC against KDM5A	0.142
UUUGUCGUCACUGUAUUCC against ING5	-0.505
UAUUCUUCAUUGGUAUCCC against TMEM27	-0.429
AAAGGAGCAUAAAUUUAGU against LOC400867	2.06
UACGUGUUGAUUUGUCAGC against ANKZF1	0.382
UGACCGUUUCGGAUGAUGG against ATP2B4	0.168
UCCUGCUUCAGUAAAUCUC against MRPL24	-2.37
UAGGAAAUCAUCUCCCUCC against TMEM169	-3.9
UUGGUUGGAACUACUUACG against STARD9	-3.22
UAUUUAUUAGAAACAUGGG against ZNF415	-2.45
AUUAUGAGCAUGCAGGUUC against ANKRD6	1.1
AUUCUUAAACGUGAUUUCC against NICN1	0.117
